# Data: paper PMC4336329 (PLoS ONE, 2015)
# The campaign covered roughly 310,000 compounds. About 14,000 (4.5%) showed an effect of 50% or more. Effects have a minus sign here. The entries come from a sample that favours strong results as a whole.
# Molecular target: human ether-à-go-go-related gene (hERG) potassium channel (human, UniProt Q12809)
# Experiment: primary screen, population patch clamp on CHO cells stably expressing hERG; higher = less effect of the substance
# 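Further: peak tail current of the secondary pulse compared with the same well before compound.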
# human ether-à-go-go-related gene (hERG) potassium channel, sequence (Q12809 whole entry, looked up): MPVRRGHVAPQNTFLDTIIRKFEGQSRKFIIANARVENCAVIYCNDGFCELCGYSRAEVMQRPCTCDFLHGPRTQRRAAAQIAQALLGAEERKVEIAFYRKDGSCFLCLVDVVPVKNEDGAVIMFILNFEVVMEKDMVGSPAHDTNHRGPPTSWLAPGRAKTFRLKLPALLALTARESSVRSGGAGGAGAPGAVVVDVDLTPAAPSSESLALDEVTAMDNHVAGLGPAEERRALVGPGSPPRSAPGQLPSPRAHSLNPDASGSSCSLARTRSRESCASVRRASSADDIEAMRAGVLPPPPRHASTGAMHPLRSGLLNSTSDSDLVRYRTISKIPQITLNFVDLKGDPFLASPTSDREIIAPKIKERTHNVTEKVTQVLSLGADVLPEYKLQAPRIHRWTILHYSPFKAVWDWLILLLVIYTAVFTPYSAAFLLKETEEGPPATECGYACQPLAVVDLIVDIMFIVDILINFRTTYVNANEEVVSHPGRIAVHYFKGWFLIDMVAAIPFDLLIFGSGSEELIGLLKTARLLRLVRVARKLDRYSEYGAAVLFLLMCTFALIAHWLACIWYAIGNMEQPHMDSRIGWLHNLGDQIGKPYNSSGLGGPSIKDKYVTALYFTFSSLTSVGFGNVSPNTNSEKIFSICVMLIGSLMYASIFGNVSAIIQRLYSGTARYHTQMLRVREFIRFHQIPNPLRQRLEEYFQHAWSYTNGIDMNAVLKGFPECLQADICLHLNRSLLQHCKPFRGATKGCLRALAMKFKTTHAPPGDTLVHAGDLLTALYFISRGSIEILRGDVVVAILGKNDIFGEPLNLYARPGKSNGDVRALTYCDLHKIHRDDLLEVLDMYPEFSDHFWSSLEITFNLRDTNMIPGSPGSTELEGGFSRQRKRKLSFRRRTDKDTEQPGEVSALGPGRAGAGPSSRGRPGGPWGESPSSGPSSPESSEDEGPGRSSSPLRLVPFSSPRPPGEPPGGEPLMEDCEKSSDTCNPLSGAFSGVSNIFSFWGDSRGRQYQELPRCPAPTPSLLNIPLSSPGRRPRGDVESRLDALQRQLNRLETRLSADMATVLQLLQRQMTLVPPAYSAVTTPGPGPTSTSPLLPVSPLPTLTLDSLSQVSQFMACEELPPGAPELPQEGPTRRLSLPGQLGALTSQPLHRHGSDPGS
row,Compound,"hERG current change (%, negative = inhibition) at 10uM"
1,O=Cc1cc([N+](=O)[O-])ccc1N1CCOCC1,-19.3%
2,COc1ccc(C2=CC(c3ccc(C)cc3)n3nnnc3N2)cc1 (stereo not drawn),-6.67%
3,CCOC(=O)C1(CCOc2ccccc2)CCN(Cc2ccc(C(=O)OC)cc2)CC1,-49.9%
4,CCCCOC(=O)Nc1ccc(S(=O)(=O)Nc2ccc([N+](=O)[O-])cc2)cc1,9.83%
5,CCOc1ccc(C(=O)Nn2cnnc2)cc1,2.29%
6,CCc1nc(SCC(=O)O)c2c3c(sc2n1)COC(C)(C)C3,23.2%
7,COC(=O)c1cc2c(ccn2-c2ccc(F)cc2)n1CC(=O)N1CCN(C(=O)c2ccco2)CC1,-66.6%
8,Cc1oc(-c2ccc(Cl)cc2)nc1CN1CCCC(C(=O)N2CCN(C(=O)c3ccco3)CC2)C1 (stereo not drawn),-89.5%
9,COc1ccc(S(=O)(=O)N2CCOC2CNC(=O)C(=O)NCc2ccncc2)cc1 (stereo not drawn),3.26%
10,O=C(NC1CCCCC1)c1ccc2c(=O)n(CC3CCCO3)c(=O)[nH]c2c1 (stereo not drawn),5.86%
11,Clc1ccc(C(c2nnnn2C2CCCC2)N2CCN(Cc3ccncc3)CC2)cc1 (stereo not drawn),-71.7%
12,CCOC(=O)C1(CCOc2ccccc2)CCN(C(C)CSC)CC1 (stereo not drawn),-55.3%
13,CCSc1nnc(COc2ccccc2)n1CC,6.43%
14,Cc1ccc(NC(=O)c2ccc3c(c2)OCO3)cc1Cl,-2.98%
15,CC(C)(C)NC(=O)CCC1COc2ccccc2O1 (stereo not drawn),-4.27%
16,O=C1NC(=O)/C(=C\c2ccc(Br)o2)S1,21%
17,Cc1cc(C)nc(SCc2nc3ncccn3c2Br)n1,-2.09%
18,Cc1nc(N)nc(SCc2ccc([N+](=O)[O-])cc2)c1N,-74.6%
19,CCOc1ccc(/C=N/NC(=O)C2CC2)c(OCC)c1,2.21%

row,Compound,"hERG current change (%, negative = inhibition) at 10uM"
1,CCOc1ccc(C(c2nnnn2Cc2ccccc2)N2CCN(C(=O)c3ccco3)CC2)cc1.Cl (stereo not drawn),-57%
2,Cc1cc(C(=O)CCl)c(C)n1-c1cccc(S(=O)(=O)N2CCOCC2)c1,-77.4%
3,CCCCSc1nnc(-c2ccc(C)cc2)n1C,-33.7%
4,c1ccc(CN2CCC(Nc3nc(-c4cccs4)nc4ccccc34)CC2)cc1,-59.9%
5,O=C(O)c1cccc(CSc2nnc(-c3ccc(Cl)cc3)o2)c1,12.5%
6,CN1CCN(C(=O)c2ccccc2NC(=O)CCN2C(=O)c3ccccc3C2=O)CC1,-3.71%
7,COc1ccc(C(=O)OCC(=O)NC(C)CCc2ccccc2)cc1OC (stereo not drawn),0.524%
8,CC(C)C1Oc2ccccc2N(CC(=O)N(C)C2CCCCC2)C1=O (stereo not drawn),-10.1%
9,O=C(c1ccc(Br)o1)N1CCN(C/C=C/c2ccccc2)CC1,-61.8%
10,CCN(CC)c1ccc2c(C)c(CN3CCOCC3)c(=O)oc2c1,-11.1%
11,Cc1cc(C)c(C#N)c(SCc2ccc([N+](=O)[O-])cc2)n1,15.9%
12,CCCCOc1ccc(C(=S)N2CCC(C(N)=O)CC2)cc1,6.67%
13,Cc1ccc(NC(=O)CCNC(=O)c2ccc([N+](=O)[O-])cc2)cc1S(=O)(=O)N1CCOCC1,-47.4%
14,Cc1ccc(S(=O)(=O)NCC(=O)OCC(=O)c2ccc(Br)s2)cc1,-52.7%
15,Oc1ccc(C=NCCc2ccccc2)cc1,10.2%
16,O=C(Nc1ccc(-c2cn3ccccc3n2)cc1)c1ccco1,-11.4%
17,Cc1nc(NC(=O)c2ccccc2)sc1-c1csc(NCCc2ccccc2)n1,12%
18,CCCCN(CC)C(=O)Cc1c(C(=O)O)[nH]c2ccc(Cl)cc12,12.4%
19,CC1CN(CC(O)COc2ccc(C(=O)c3ccccc3)cc2)CC(C)O1 (stereo not drawn),-63.3%

row,Compound,"hERG current change (%, negative = inhibition) at 10uM"
1,Cc1ccc(NC(=O)CSc2nc3ccccc3c(=O)n2CCCC(=O)NCC2CCCO2)cc1 (stereo not drawn),-0.641%
2,Cc1cccc(N(C(=O)c2csnn2)C(C(=O)NCc2ccccc2)c2ccncc2)c1 (stereo not drawn),-18.7%
3,CC(=O)Nc1ccc(C(=O)CN2C(=O)NC3(CCOc4ccccc43)C2=O)c(F)c1 (stereo not drawn),-20.5%
4,CCn1c(N2CCN(S(=O)(=O)CC)CC2)nc2ccccc21,-37.7%
5,COc1ccccc1N1CCN(CCC(=O)Nc2ccc3c(c2)OCO3)CC1,-26.7%
6,CCN(Cc1ccccc1)S(=O)(=O)c1ccc(C(=O)N(CCCN(C)C)c2nc3ccc(F)cc3s2)cc1.Cl,-12.6%
7,Cc1cc(C)nc(N2CCCC(C(=O)NCc3cccc(C(F)(F)F)c3)C2)n1 (stereo not drawn),16.7%
8,O=C(CN1CCN(Cc2ccc3c(c2)OCO3)CC1)Nc1ccc(N2CCOCC2)cc1,-6.54%
9,CC1CCN(C(=O)COC(=O)CCc2c[nH]c3ccccc23)CC1,9.1%
10,Cc1ccc(S(=O)(=O)Nc2ccc(-c3ccc4nncn4n3)cc2)cc1,-9.23%
11,COc1ccc(NC(=S)NC(C)C(c2ccccc2)N2CCOCC2)cc1 (stereo not drawn),7.52%
12,Cc1c(NC(=O)C(C)N2CC(C)OC(C)C2)c(=O)n(-c2ccccc2)n1C (stereo not drawn),9.21%
13,O=C(c1ccccc1)N1CCN(c2ncnc3sc4c(c23)CCC4)CC1,-56%
14,O=C(NC1CCN(CCc2c[nH]c3ccccc23)CC1)c1ccccc1,-71.7%
15,O=C(Nc1ccnn1C1CCN(Cc2cccc(OCCO)c2)CC1)C1CC1,0.219%
16,CC1(C)NC(=O)N(CCOc2ccc([N+](=O)[O-])cc2)C1=O,-37.6%
17,O=C(Cc1ccc(Cl)cc1)N/N=C/c1ccncc1,-27.3%
18,COC(=O)c1ccc(NC2=C(Cl)C(=O)OC2OC(=O)c2ccccc2)cc1 (stereo not drawn),-22.5%
19,Cc1ccnc(NS(=O)(=O)c2ccccc2)c1,15.2%
